Test [1] concerns the target Acetylcholinesterase (Homo sapiens) (UniProt P22303). The test is described as follows: Acetylcholinesterase (AChE) small molecule antagonists: colormetric cell-based qHTS assay (AID 1347395). Also: nearly all actives have a fitted effect of over 30% in size. Also: potency is read from the fitted curve at half-maximal effect. In outline: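 Neuroblastoma line SH-SY5Y supplied the enzyme; cells were preincubated with compound for 30 min at 37 C and 5% CO2. Acetylthiocholine with DTNB was then added for 90 min at 37 C, and thiocholine was measured by colour.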
For orientation: qHTS replaces the single test concentration by a dilution series.

Test [2] has the same target. The test is described as follows: Acetylcholinesterase (AChE) small molecule antagonists: fluorescence cell-based qHTS assay (AID 1347398). Also: nearly all actives have a fitted effect of over 50% in size. Also: potency is read from the fitted curve at half-maximal effect. Conditions: Potency: AChE activity; outcome: AChE activity. In outline: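 Endogenous acetylcholinesterase of SH-SY5Y neuroblastoma cells is measured in situ. After overnight attachment and 30 min compound exposure, cells receive acetylthiocholine and Thiolite Green; fluorescence is read after 40 min at room temperature.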

Test [3] shares this target. As to the kind of experiment: Acetylcholinesterase (AChE) small molecule antagonists: enzyme-based qHTS assay with human liver microsomes (AID 1347399). Also: nearly all actives have a fitted effect of over 60% in size. The settings on record: Potency: qHTS inhibition; outcome: qHTS inhibition. In outline: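 Recombinant human AChE (50 mU/mL in the enzyme mix) and human liver microsomes (0.25 mg/mL final) were preincubated with compound and NADPH (0.25 mg/mL final) for 30 min at 37 C. Acetylthiocholine/DTNB was then added; thiocholine was read colorimetrically after 10 min at room temperature.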

For test [4] the target is unchanged. The test is described as follows: Acetylcholinesterase (AChE) small molecule antagonists: enzyme-based qHTS assay (AID 1347397). Also: nearly all actives have a fitted effect of over 55% in size. Also: potency is read from the fitted curve at half-maximal effect. The settings on record: Potency: AChE enzyme activity inhibition; outcome: AChE enzyme activity inhibition. In outline:
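Enzyme inhibition was scored from DTNB-detected thiocholine formed by recombinant human AChE acting on acetylthiocholine. The 30 min compound preincubation and 10 min substrate reaction were both run at room temperature, with DMSO as vehicle control.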

In PubChem BioAssay (Tox21) one finds Potency data, which are given here for 39 compounds.

Results filed as inconclusive are left out. Activity calls are given as the source filed them. Calls follow the shape of the full dose curve.

Acetylcholinesterase (Homo sapiens), sequence (P22303 whole entry, looked up): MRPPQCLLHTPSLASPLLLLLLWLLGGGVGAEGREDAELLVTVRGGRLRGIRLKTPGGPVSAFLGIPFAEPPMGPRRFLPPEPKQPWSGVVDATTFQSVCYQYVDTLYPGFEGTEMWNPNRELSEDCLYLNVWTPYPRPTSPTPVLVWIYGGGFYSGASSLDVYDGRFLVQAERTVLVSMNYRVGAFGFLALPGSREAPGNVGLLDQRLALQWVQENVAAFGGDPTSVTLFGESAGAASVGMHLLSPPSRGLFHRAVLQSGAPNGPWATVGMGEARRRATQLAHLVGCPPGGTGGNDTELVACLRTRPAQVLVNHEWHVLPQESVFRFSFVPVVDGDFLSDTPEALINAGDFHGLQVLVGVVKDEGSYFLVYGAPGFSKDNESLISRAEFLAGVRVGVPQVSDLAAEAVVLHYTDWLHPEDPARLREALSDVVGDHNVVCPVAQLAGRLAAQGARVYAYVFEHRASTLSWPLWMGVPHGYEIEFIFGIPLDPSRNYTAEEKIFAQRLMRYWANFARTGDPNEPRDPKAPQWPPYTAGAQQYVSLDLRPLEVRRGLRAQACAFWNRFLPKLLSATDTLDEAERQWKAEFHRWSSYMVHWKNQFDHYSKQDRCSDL

For the compound `CCc1cc(SCc2sc(-c3ccc(C(F)(F)F)cc3)nc2CN2CCN(c3ccc(OC)cc3)CC2)ccc1OCC(=O)O`, the Potency result in test [1], in test [2] and in test [3] was “inactive” in each case.
Regarding `O=S1(=O)CC(Cl)(Cl)C(Cl)(Cl)C1`, in test [1], the Potency is 71 µM (active). Also, the Potency entry in test [2] was “inactive”.
Regarding `CCN(CC)CCNC(C(=O)OCCC(C)C)c1ccccc1` (stereo not drawn), the Potency entry in test [1], in test [2] and in test [3] was “inactive” in each case.
Consider `CCCOC(C(=O)OC1CCN(C)CC1)(c1ccccc1)c1ccccc1`, for which the Potency entry in test [1], in test [4] and in test [3] was “inactive” in each case.
On to `CN(C)CCOc1ccc(/C(=C(/CCCl)c2ccccc2)c2ccccc2)cc1`, for which the Potency result in test [1], in test [2] and in test [3] was “inactive” in each case.
Turning to `CCCC(C(=O)OCCN(CC)CC)(c1ccccc1)c1ccccc1`, the Potency entry in test [1], in test [4] and in test [3] was “inactive” each time.
Turning to `CCN(CC)CCNC(=O)COc1ccc(OC)cc1`, the Potency result in test [1], in test [4] and in test [3] was “inactive” each time.
For `CCCCOCCCC`, the Potency entry in test [1], in test [4] and in test [3] was “inactive” throughout.
In the case of `CCCCCCCCCOC(=O)c1ccc(O)cc1`, the Potency result in test [1], in test [2] and in test [3] was “inactive” throughout.
As for `CCCC(=O)OCC`, the Potency result in test [1] and in test [2] was “inactive” in each case.
With `Cc1nc2n(c(=O)c1CCN1CCC(C(=O)c3ccc(F)cc3)CC1)CCS2`, the Potency in test [1] is 13.8 µM (active); in test [2], 9.77 µM (active). Also, the Potency result in test [3] was “inactive”.
Turning to `COC(=O)c1ccccc1C(=O)c1ccc(OCCN2CCCCC2)cc1`, the Potency result in test [1], in test [4] and in test [3] was “inactive” throughout.
For `O=C(CCOCCOCCOCCOCCC(=O)Nc1c(I)cc(I)c(C(=O)O)c1I)Nc1c(I)cc(I)c(C(=O)O)c1I`, the Potency entry in test [1], in test [4] and in test [3] was “inactive” each time.
`CNC(=O)c1cnn(-c2nc(N)c3ncn([C@@H]4O[C@H](CO)[C@@H](O)[C@H]4O)c3n2)c1`: the Potency entry in test [1], in test [4] and in test [3] was “inactive” in each case.
Turning to `CCCCCCCCCCCCOC(=O)c1ccc(O)cc1`, the Potency result in test [1], in test [2] and in test [3] was “inactive” each time.
For `COc1cc(N)c(Cl)cc1C(=O)NC1CCN(CCCOc2ccc(F)cc2)CC1OC` (stereo not drawn), the Potency result in test [1], in test [4] and in test [3] was “inactive” throughout.
As to `CCCCCCCCCCCCCCCC[N+](C)(C)CCN(Cc1ccc(OC)cc1)c1ncccn1`, the Potency entry in test [1] and in test [3] was “inactive” throughout. Moreover, the Potency in test [4] was 34.7 µM (active).
As for `CCN(CCCCOC(=O)c1ccc(OC)c(OC)c1)C(C)Cc1ccc(OC)cc1` (stereo not drawn), in test [1], the Potency was 17.4 µM (active). Moreover, the Potency entry in test [4] and in test [3] was “inactive” each time.
For `CC(C)c1ccccc1`, the Potency entry in test [1] and in test [2] was “inactive” each time.
`O=C(O)c1cc(O)c2ccccc2c1O`: the Potency result in test [1], in test [4] and in test [3] was “inactive” in each case.
In the case of `Nc1c(N=Nc2ccc(-c3ccc(N=Nc4cc(S(=O)(=O)O)c5ccccc5c4N)cc3)cc2)cc(S(=O)(=O)O)c2ccccc12`, the Potency in test [1] is 79.6 µM (active); in test [2] it was 71 µM (active). For the same compound, the Potency result in test [3] was “inactive”.
Take `O[C@@H](CNC[C@H](O)[C@H]1CCc2cc(F)ccc2O1)[C@@H]1CCc2cc(F)ccc2O1`: the Potency entry in test [1], in test [4] and in test [3] was “inactive” each time.
On to `CC(C)C[P+](C)(CC(C)C)CC(C)C`, for which, in test [1], the Potency was 40.2 µM (active). Further, the Potency result in test [4] and in test [3] was “inactive” each time.
For the compound `CC1=CC[C@@]23C[C@@H]1C(C)(C)[C@@H]2CC[C@H]3C`, the Potency entry in test [1] and in test [2] was “inactive” throughout.
Consider `CN1CCN(Cc2cc(-c3ccc4[nH]c(=O)oc4c3)co2)[C@@H](c2ccc(F)cc2)C1`, for which the Potency result in test [1], in test [4] and in test [3] was “inactive” throughout.
Turning to `Cc1occc1C(=O)Nc1ccc(C(=O)N2CCC(F)(F)/C(=C\C(=O)N3CCC(N4CCCCC4)CC3)c3ccccc32)cc1`, the Potency result in test [1], in test [4] and in test [3] was “inactive” in each case.
Turning to `CCN(CC)CCOC(=O)C(Cc1cccc2ccccc12)CC1CCCO1` (stereo not drawn), the Potency result in test [1], in test [4] and in test [3] was “inactive” throughout.
Take `CCCCCCCCCCCCCCCCC(C(=O)O)C(O)(CC(=O)O)C(=O)O` (stereo not drawn): the Potency entry in test [1], in test [2] and in test [3] was “inactive” each time.
With `CC1=C(O)C(=O)C(C)O1` (stereo not drawn), the Potency entry in test [1], in test [2] and in test [3] was “inactive” in each case.
As to `COC(=O)C1=C(C)NC(COC(N)=O)=C(C(=O)OC(C)C)C1c1cccc(Cl)c1Cl` (stereo not drawn), the Potency result in test [1], in test [2] and in test [3] was “inactive” in each case.
Consider `CCCN(CCc1cccs1)[C@H]1CCc2c(O)cccc2C1`, for which the Potency in test [1] was 13.8 µM (active); in test [2], 11 µM (active). The Potency entry in test [3] is “inactive”.
Consider `C[N+]1(C)CCCC(OC(=O)C(O)(c2ccccc2)c2ccccc2)C1` (stereo not drawn), for which the Potency entry in test [1], in test [2] and in test [3] was “inactive” in each case.
As for `CCCc1ccc(OC)cc1`, the Potency entry in test [1], in test [2] and in test [3] was “inactive” throughout.
As for `COc1cc(C(=O)NC2CCN(C)CC2)ccc1Nc1ncc2c(n1)N(C1CCCC1)CC(F)(F)C(=O)N2C`, the figures for the Potency in test [1] and in test [2] were 32.6 µM (active) and 11.6 µM (active), respectively. The Potency entry in test [3] was “inactive”.
Take `CC(=O)OCC(=O)Nc1cc(C#N)cc(NC(=O)COC(C)=O)c1Cl`: the Potency result in test [1], in test [2] and in test [3] was “inactive” throughout.
In the case of `C=CC(C)(O)CC/C=C(\C)CCC=C(C)C` (stereo not drawn), the Potency entry in test [1], in test [2] and in test [3] was “inactive” each time.
For the compound `N#CSCSc1nc2ccccc2s1`, the Potency result in test [1], in test [2] and in test [3] was “inactive” throughout.
`CCOC(=O)c1ccccc1C(=C1C=C(Br)C(=O)C(Br)=C1)c1cc(Br)c(O)c(Br)c1`: the Potency entry in test [1], in test [2] and in test [3] was “inactive” in each case.
In the case of `Oc1c(Cl)cc(Cl)c(Cl)c1Cc1c(O)c(Cl)cc(Cl)c1Cl`, the Potency entry in test [1], in test [2] and in test [3] was “inactive” each time.
